The whole screen tested about 3,400 compounds, of which about 840 (25%) were called active. Another 11% or so got no clear call; they are omitted. The list is a sample of the results. Measured potencies and affinities stand elsewhere. A number with no mark means an inactive call.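 The calls were made as follows: active = fitted half-maximal concentration of signal decrease at or below twice the sample's top tested concentration; inconclusive = flat curve between -70 and -30 percent, or poor fit; inactive = flat within 30 percent, signal rise, or potency above limit.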

This assay in a line: inhibitors of Toxoplasma growth in IFN-γ-primed HeLa – cell-based, ME49Luc, luciferase, 72 h, dose response (AID 1259418). Conditions: T. gondii ME49Luc in IFN-y HeLa, active compounds read low, -100% = high-dose IFN-γ control wells; at 19.5 µM unless noted.
Regarding `COc1ccc(NC(=O)Nc2ccc(-c3nc(-c4ccccc4)co3)cc2)cc1`, the max activity was -14% [at 0.68 µM].

Take `CCOc1ccccc1-c1nc(CN(c2ccccc2)S(=O)(=O)c2ccccc2)c(C)o1`: the max activity is 15.6%.

As for `COc1ccccc1N(Cc1nc(-c2cccc(OC)c2OC)oc1C)S(=O)(=O)c1ccccc1`, the max activity is 3.95%.

As for `CCOc1ccccc1-c1nc(CN(c2ccccc2OC)S(=O)(=O)c2ccc(C)cc2)c(C)o1`, the max activity is -6.32%.

In the case of `COc1ccc(-c2nc(Cn3nnc(-c4nc(-c5ccccc5)no4)c3C)c(C)o2)cc1`, the max activity was 11% [at 0.16 µM].

Take `Cc1ccc(NC(=O)Nc2ccc(-c3nc(-c4ccccc4)co3)cc2)cc1C`: the max activity was 24.4%.

As to `Cc1cc(-n2nnc(C(=O)N3CCC(N4CCCCC4)CC3)c2-c2ccncc2)ccc1F`, the max activity was -34.1%.

Consider `Cc1ccccc1C(=O)N1CCC2(CC1)Nc1cc(F)ccc1-n1cccc12`, for which the max activity is -6.16% [at 1.35 µM].

For the molecule `COc1ccc(OCC(=O)N2CCC3(CC2)Nc2ccc(C)c(C)c2-n2cccc23)cc1`, the max activity was -9.59% [at 2.6 µM].

In the case of `CCOC(=O)C1CCCN(c2nc(-c3ccc(Cl)cc3)nc3ccccc23)C1` (centres undefined), the max activity was 5.87% [at 0.35 µM].

With `Cc1noc(C)c1S(=O)(=O)N1CSC[C@@H]1C(=O)NCCc1csc(-c2ccccc2)n1`, the max activity is 13.2% [at 1.35 µM].

For the molecule `Cc1cccc(NC(=O)Nc2ccc(-c3nc(-c4ccc(C)cc4C)co3)cc2)c1`, the max activity was -13.9% [at 0.16 µM].

As for `COc1ccccc1-c1noc(-c2nnn(Cc3nc(-c4cccc(Cl)c4)oc3C)c2C)n1`, the max activity is 9.3% [at 0.16 µM].

`CCc1nc(OCC(=O)Nc2ccccc2C(F)(F)F)c2ccccc2n1`: the max activity is 15.4% [at 2.6 µM].

In the case of `Cc1ccc(-c2coc(-c3ccc(NC(=O)NCc4ccccc4)cc3)n2)c(C)c1`, the max activity is 5.28% [at 0.16 µM].

Consider `COc1ccc(-c2nc(Cn3nnc(-c4nc(-c5ccccn5)no4)c3C)c(C)o2)cc1`, for which the max activity was -5.61% [at 10 µM].

In the case of `COc1ccccc1-c1nc(C)c(-c2ccc(SCc3ccccc3)nn2)s1`, the max activity is -5.61% [at 0.68 µM].

Regarding `COc1ccc2c(c1)NC1(CCN(C(=O)c3ccc(Br)cc3)CC1)c1cccn1-2`, the max activity was 15.6% [at 0.68 µM].

Regarding `O=C(NCc1cccnc1)C1CCN(Cc2cc3ccccc3n2Cc2cccc(Cl)c2)CC1`, the max activity is -5.31% [at 5 µM].

For `O=C(NCCN1CCCC1)C1CCN(Cc2cc3ccccc3n2Cc2cccc(Cl)c2)CC1`, the max activity was -8.03% [at 1.35 µM].

For `O=C(NCCCN1CCCC1=O)C1CCN(Cc2cc3ccccc3n2Cc2ccccc2)CC1`, the max activity was -6.87% [at 2.6 µM].

As to `Cc1ccc(Cn2c(CN3CCC(C(=O)N4CCCC4)CC3)cc3ccccc32)cc1`, the max activity was 17.8% [at 2.6 µM].

Consider `O=C(C1CCN(Cc2cc3ccccc3n2Cc2cccc(Cl)c2)CC1)N1CCCC1`, for which the max activity was -6.26% [at 1.35 µM].

As for `Cc1cccc(Cn2c(CN3CCC(C(=O)NCCCN4CCCC4=O)CC3)cc3ccccc32)c1`, the max activity was 13.5%.

For the origin of these results see PubChem BioAssay AID1259418 (Broad Institute, 2018).
